# This is a sample that favours compounds with a hit; in the whole collection about 10% have one here.
# Lamin A splicing: qHTS Assay for Modulators of Lamin A Splicing; HeLa LMNA splicing GFP/RFP minigene ratio, 48 h; Potency, µM (highest dose often 46.1 µM), without a hit: at the highest dose ratio change, negative = inhibition, most hits filed as inhibitors; 0.01% of 200,000 active; AID 1487, 2009; active means well fitted inhibition curve with a large enough effect in the signal ratio, with a control signal flat, not every such curve was filed as active; inconclusive means small, poorly fitted or top-dose-only effect, or effect the other way, or a change in a side signal; the % refers to the signal ratio; further: potency means the concentration at half of the fitted maximal effect
#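 S3 HeLa stable clones carrying a lamin A-EGFP splicing minigene plus DsRed2 were seeded at 600 cells/well in Opti-MEM with 2% FBS, pin-dosed and incubated 48 h at 37°C. Acumen cytometry (488 nm) gave the GFP/RFP total-intensity ratio.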
# ALDH1A1 inh: qHTS Assay for Inhibitors of Aldehyde Dehydrogenase 1 (ALDH1A1); Aldehyde dehydrogenase 1A1 (Homo sapiens), P00352; Purified ALDH1A1, NADH fluorescence, propionaldehyde substrate; Potency, µM (top dose mostly 75.3 µM), for the others: top-dose activity, negative = inhibition, actives largely listed as inhibitors; 7.3% of 220,000 active;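 further: potency means the concentration at half of the fitted maximal effect; plate controls were no enzyme wells and a reference inhibitor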
# Target sequence (P00352 whole entry, looked up): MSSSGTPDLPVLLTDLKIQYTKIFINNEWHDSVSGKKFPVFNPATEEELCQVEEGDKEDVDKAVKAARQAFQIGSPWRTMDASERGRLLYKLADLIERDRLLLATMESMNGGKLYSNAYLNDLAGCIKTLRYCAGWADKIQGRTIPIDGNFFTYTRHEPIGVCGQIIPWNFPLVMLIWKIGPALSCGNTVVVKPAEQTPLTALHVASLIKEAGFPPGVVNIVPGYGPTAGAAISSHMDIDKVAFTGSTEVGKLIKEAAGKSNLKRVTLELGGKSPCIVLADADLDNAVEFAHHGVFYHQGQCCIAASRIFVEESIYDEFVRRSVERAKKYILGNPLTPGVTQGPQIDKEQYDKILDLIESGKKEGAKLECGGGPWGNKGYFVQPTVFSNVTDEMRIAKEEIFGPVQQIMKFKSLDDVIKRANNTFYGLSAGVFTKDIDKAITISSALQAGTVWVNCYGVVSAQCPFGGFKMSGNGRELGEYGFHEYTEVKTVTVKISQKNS
# PNC assembly inh: High Content Assay for Compounds that inhibit the Assembly of the Perinucleolar Compartment | AID 2417, 2010 | activity change (PNC), negative = inhibition, % at 10 µM | 3.1% of 140,000 active | PC3M PTB-GFP, PNC prevalence imaging, 16 h; active compounds read low;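 active means readout at or below -70, meaning at least 70% loss of cells showing the perinucleolar compartment, a nuclear body marking cancer cells; inconclusive means readout between -30 and a set limit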;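 further: plate controls were DMSO wells for no effect and camptothecin positive control wells for full effect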
#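 Compounds are pinned in duplicate onto adhered PC3M cells stably expressing GFP-tagged PTB and incubated 16 h at 37 C. Cells are then fixed, nuclei stained with Hoechst, and PNC-positive cells counted.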
# Luc counter: Counterscreen for Luciferase (Kinase-Glo TM) Inhibition; Luciferin 4-monooxygenase (Photuris pensylvanica), Q27757; Kinase-Glo luciferase, ATP luminescence, 8 min; Potency, µM (top dose mostly 38.3 µM), inactives show at the top dose activity change, negative = inhibition, usual class: inhibitors; 0.28% of 200,000 active; AID 1379, 2008; active means well fitted inhibition curve with a large enough effect; inconclusive means small, poorly fitted or top-dose-only effect; further: potency means the concentration at half of the fitted maximal effect; nearly all actives have a fitted effect of over 60% in size
#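 Luminescence was the read-out, taken after 8-minute incubation at ambient temperature. Luciferase turned over luciferin with 10 uM ATP in imidazole pH 7.2 buffer containing KCl, MgCl2, Tween 20 and BSA.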
# HPGD block: qHTS Assay for Inhibitors of HPGD (15-Hydroxyprostaglandin Dehydrogenase). purified HPGD, NADH fluorescence kinetic, PGE2 substrate. Potency, µM, for the others: top-dose activity change, negative = inhibition, most hits filed as inhibitors. 4.3% of 150,000 active. 15-hydroxyprostaglandin dehydrogenase [NAD(+)] (Homo sapiens), P15428; further: potency means the concentration at half of the fitted maximal effect
# Target sequence (P15428 whole entry, looked up): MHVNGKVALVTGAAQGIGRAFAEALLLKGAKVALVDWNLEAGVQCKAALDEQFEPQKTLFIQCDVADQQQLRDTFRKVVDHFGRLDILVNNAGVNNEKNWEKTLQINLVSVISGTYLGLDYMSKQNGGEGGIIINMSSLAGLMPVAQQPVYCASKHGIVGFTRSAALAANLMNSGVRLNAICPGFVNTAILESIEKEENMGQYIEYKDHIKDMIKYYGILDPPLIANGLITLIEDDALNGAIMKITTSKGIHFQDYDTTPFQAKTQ
#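 NADH formation kinetics: reaction with 30 uM PGE2 and 1 mM NAD+ (final), 20 nM enzyme, Tris-HCl pH 8 with Tween 20, after 15 min compound preincubation at room temperature. Fluorescence change, last versus first of five reads.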
# Active calls of the source: *; ? = inconclusive; nt = no result given; [ ] = dose if it differs, or a comment. Unless noted, the call rests on the fitted dose curve; in most records, active means well fitted inhibition curve with a large enough effect (not every such curve was filed as active); inconclusive means small, poorly fitted or top-dose-only effect, or another doubt; inactive means no such curve, though single readings can be large or run the other way. Unless noted, on the % scale 0 is the no-effect control and ±100 the full control effect.
SMILES,Lamin A splicing,ALDH1A1 inh,PNC assembly inh,Luc counter,HPGD block
C=CCc1cccc(C2C(C)CCC3C(=O)N4C(CCC(C)C4c4cccc(CC=C)c4)C(=O)N32)c1 (stereo not drawn),nt,6.31µM*,nt,nt,nt
CC(C)Cn1[nH]c2c3c(ccc2c1=O)C(=O)c1ccccc1C3=O,-10.1%,?,19.8,-14.0%,2µM*
O=C(Nc1ccc(F)cc1Cl)c1cnc(N2CCOCC2)c2ccccc12,-7.1%[46 µM],nt,nt,nt,nt
CCOc1ccccc1Nc1ccnc2cc(Cl)ccc12,-13.6%[46 µM],-3.6%,nt,5.2%,nt
COc1cccc2cc(C(=O)N3CCCCC3C)c(=O)oc12 (stereo not drawn),-13.2%,-3.4%,138.1,-1.0%,15.8µM*
N=c1sc2ccccc2n1CCS (tested in a mixture with another compound),nt,?,nt,-4.7%[7.66 µM],-10.8%
CCOC(=O)c1c(NC(=O)CSc2nnc(CNc3ccc(Cl)cc3)o2)sc(C)c1C,-11.0%,11.2µM*,-107.2*,0.8%,-4.1%
Cc1nc2sc3c(c2c(=O)n1NC(=O)CCBr)CCCC3,nt,14.1µM*,nt,-1.1%,nt
Cc1nn(-c2ccccc2)c2sc(C(=O)N(CC(=O)NC(C)(C)C)Cc3ccco3)cc12,-22.3%,25.1µM*,?,2.3%,-28.0%
CCOc1ccc(/C=C/C2=Cc3c(sc(NC(=O)CSc4n[nH]c(N)n4)c3C#N)C(C)(C)C2)cc1,?,25.1µM*,13.4,-4.7%,?
Cc1ccc(S(=O)(=O)NCC2CCC(C(=O)NCCc3ccccc3)CC2)cc1 (stereo not drawn),-15.6%[46 µM],nt,nt,nt,nt
Cc1cccc(CNc2ncncc2-c2ccccc2C)c1,-13.4%,8.6%,nt,nt,nt
CC1CCN(C(=S)c2cn(Cc3ccccc3F)c3ccccc23)CC1,?,14.1µM*,-17.8,-5.8%,-10.7%
CCOCCOC(=O)c1[nH]c2c(c1C)C(=O)CC(c1cccs1)C2 (stereo not drawn),3.9%[9.22 µM],4.5%,nt,-2.1%,nt
Cc1ccc(S(=O)(=O)Nc2ccc3c(c2)CCC3)cc1,?,11.2µM*,-12.3,0.7%,-17.9%
Cc1noc(C)c1C(=O)Nc1sc(C)c(-c2ccccc2)c1C#N,?,10µM*,?,-3.4%,-28.7%
Cc1cc(C)c2c(N)c(S(=O)(=O)Cc3ccccc3)sc2n1,2.6%,-13.9%,3.1,2.4%,22.4µM*
CCOC(=O)c1sc(NC(=O)COC(=O)C(CCSC)NC(C)=O)nc1C (stereo not drawn),-2.1%,?,-5.2,-2.9%,-12.9%
COc1ccccc1-c1noc(CCC(=O)Nc2ccccc2Cl)n1,-15.4%,28.2µM*,?,-0.5%,25.1µM*
COc1ccc(C2C(=O)N(C3CCCCCC3)CC(=O)N2Cc2ccccc2)cc1OC (stereo not drawn),3.0%,-11.9%,64.8,-1.1%,-2.1%
CC(C)(C)Cc1nnc(NC(=O)Cc2ccc([N+](=O)[O-])cc2)s1,2.8%,11.2µM*,-13.0,-0.6%,14.1µM*
O=C(NCc1ccc2c(c1)OCO2)C1CCN(S(=O)(=O)N2CCCCC2)CC1,?,5.01µM*,27.6,1.7%,-7.8%
COc1ccc(/C=N/NC(=S)Nc2cccc(C(=O)O)c2)cc1OC,-6.8%,-1.4%,-8.1,-1.1%,-28.6%
COC(=O)CSc1n[nH]c(-c2ccncc2)n1,-5.0%,-2.1%,-13.0,-4.8%,-11.7%
C=CC1CN2CCC1CC2[C@@H](O)c1ccnc2ccc(OC)cc12 (stereo partly drawn),nt,nt,nt,1.7%[39.9 µM],nt
SMILES,Lamin A splicing,ALDH1A1 inh,PNC assembly inh,Luc counter,HPGD block
COc1cc(C(=S)N2CCOCC2)ccc1OS(=O)(=O)c1ccccc1[N+](=O)[O-],?,?,25.3,-2.9%,?
COc1ccc(CCNc2ncnc3c2c(-c2ccccc2)cn3-c2ccc(F)cc2)cc1OC,-0.1%[46 µM],nt,nt,nt,nt
O=C(O)c1cc(S(=O)(=O)NCc2ccco2)c(Cl)cc1Cl,0.4%,20µM*,-3.2,-0.6%,-17.6%
CC(=O)NCCNc1ncncc1-c1ccccc1CN(C)C,4.1%,10.3%,nt,nt,nt
O=C1CC(N2CCOCC2)C(=O)N1c1cc(Cl)cc(Cl)c1 (stereo not drawn),5.7%,3.16µM*,?,-10.5%,-25.7%
NC(=O)c1ccccc1N/C=C/C(=O)c1ccc(Cl)cc1Cl,-11.2%,?,14.7,11.2µM*,12.6µM*
N#CCC(=O)Nc1cc(C(F)(F)F)ccc1N1CCOCC1,?,10.9%,nt,0.1%,nt
CCOCCn1c(CN2CCc3ccccc3C2)nc2c1c(=O)n(C)c(=O)n2C,nt,2.4%,nt,nt,nt
COCCCNC(=O)CN(c1ccc(Cl)c(Cl)c1)S(C)(=O)=O,?,7.0%,?,1.0%,-6.2%
Cc1cc(Nc2ccccc2)n(-c2ccccc2)n1,28.0%,-1.4%,-17.6,-4.7%,17.8µM*
O=[N+]([O-])c1cccc(-c2nc(Oc3ccc(Cl)cc3)c3ccccc3n2)c1,?,?,?,-10.1%,25.1µM*
Cc1ccccc1-n1nnnc1SC(C)C(=O)NC1CCCc2ccccc21 (stereo not drawn),-13.9%,4.47µM*,40.4,1.8%,-11.8%
CCC1(C)Cc2nc3sc(C(=O)O)c(N)c3cc2CO1 (stereo not drawn),-5.2%,22.4µM*,-4.4,-1.6%,-18.5%
Nc1c(-c2ccccc2Cl)cnn1-c1cccc([N+](=O)[O-])c1,-10.0%,-1.1%,-1.3,1.3%,14.1µM*
CC1CCCC(NC(=O)COC(=O)CN2C(=O)C3CCCCC3C2=O)C1C (stereo not drawn),-5.3%,25.1µM*,14.2,-1.1%,-18.4%
CCOC(=O)c1noc2ncnc(Nc3cccc(OC)c3)c12,-6.2%[46 µM],nt,nt,nt,nt
O=C(CCCn1c(=O)c2cccn2c2ccc(F)cc21)NCc1ccc(Cl)cc1,10.3%[46 µM],nt,nt,nt,nt
Cn1c(-c2sccc2OCc2ccccc2)n[nH]c1=S,0.8%,?,12.6,6.5%,?
COC(=O)C/C=C/[C@@H](C)[C@@H](Cc1ccccc1Br)OC,nt,-6.3%,nt,1.3%,-11.8%
COc1ccc(C(=O)/C=C/NCc2ccc(F)cc2)cc1OC,nt,22.4µM*,nt,nt,nt
CCc1ccc(/C=C2\Oc3cc(OS(C)(=O)=O)ccc3C2=O)cc1,?,-7.6%,-2.5,-1.7%,-12.9%
Cc1noc(C)c1-c1ccc2ncnc(N3CCOCC3)c2c1,10µM*,-13.4%,nt,nt,nt
COc1ccc(CN2CCN(C(=O)C3CCC(CNS(=O)(=O)c4ccccc4)CC3)CC2)c(OC)c1OC (stereo not drawn),nt,14.1µM*,nt,-3.5%,nt
N#C/C(=C\c1c(N2CCCCC2)nc2ccccn2c1=O)C(=O)NC1CCS(=O)(=O)C1 (stereo not drawn),-2.0%,?,0.1,-2.8%,?
